Results published in the supplement of paper PMC4166925.
± gives the standard deviation of the averaged measurements. Over roughly 33,000 sequences, “E-score (dimensionless, -0.5 to 0.5)” has its median near -0.046; the highest 2% begin near 0.36. This excerpt belongs to a sample that is enriched for the highest values.

test system: T1, SpTbr T-box DNA-binding domain (GST fusion); assay: PBM E-score of 8-mer (E-score (dimensionless, -0.5 to 0.5)); Tbr is Tbrain of the sea star Patiria miniata (Pm) or the sea urchin Strongylocentrotus purpuratus (Sp); higher = stronger binding preference; settings: the construct has about 5 more residues each side
T1 sequence: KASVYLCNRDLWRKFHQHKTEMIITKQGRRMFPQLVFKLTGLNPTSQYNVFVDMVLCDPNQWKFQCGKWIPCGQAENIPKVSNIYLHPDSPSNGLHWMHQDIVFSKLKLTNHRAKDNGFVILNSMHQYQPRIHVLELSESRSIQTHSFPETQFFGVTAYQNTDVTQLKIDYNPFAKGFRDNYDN
Protocol: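 Universal protein-binding microarray (Agilent AMADID 016060, 60-bp probes with a 35-bp variable region) incubated with 200 nM GST-fused Strongylocentrotus purpuratus Tbr T-box DNA-binding domain (residues 362-554) in PBS pH 7.5. Scored for every ungapped 8-mer (given with its reverse complement) as E-score (range -0.5 to 0.5; >0.45 counts as bound) and Z-score of median probe intensity. Two replicate arrays (datasets 1 and 2).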
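Note: protein at 200 nM in PBS on universal double-stranded arrays.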

Sequence	PBM E-score of 8-mer
GTGCCCCA	-0.0876 ± 0.0044
CATGCCCC	-0.219 ± 0.047
TGCGCTAA	0.191 ± 0.035
ACACCTAA	0.4637 ± 0.0015
ACACTTCT	0.383 ± 0.035
AGTGCGGA	0.257 ± 0.023
GAGTGAGA	0.346 ± 0.023
CCTCCATC	-0.0262 ± 0.042
GCTCGCAC	0.4252 ± 0.0014
AACACTCA	0.31 ± 0.0041
ACCACCTA	0.109 ± 0.065
CACCTTCA	0.412 ± 0.0047
CGCACTGC	0.104 ± 0.0094
ACACCACA	0.364 ± 0.017
TCATCTCA	0.0482 ± 0.019
AAGTTTAT	-0.141 ± 0.074
ACGTGGGC	-0.0975 ± 0.06
AAGTGGGA	0.238 ± 0.037
GGACACCA	0.183 ± 0.045
AATCTTCC	-0.133 ± 0.036
AGTGCTCC	-0.0941 ± 0.03
ATCAGGTC	-0.171 ± 0.075
AGAAGTGA	0.289 ± 0.014
CCCGTTAC	-0.0493 ± 0.068
TAGTGACA	0.417 ± 0.011

Sequence	PBM E-score of 8-mer
CGGTCAGC	-0.186 ± 0.18
AGAAGGTA	-0.167 ± 0.031
GTGATCAC	0.366 ± 0.022
CTACGCAC	0.0937 ± 0.02
CCACCCTA	0.0825 ± 0.11
GCACCTCC	0.396 ± 0.013
TCTCACCA	0.372 ± 0.011
AACACCAT	0.377 ± 0.021
ACAACACA	0.349 ± 0.0079
CCACACGG	0.0912 ± 0.023
TGAGCCAA	-0.229 ± 0.019
AGAGGAGC	-0.0105 ± 0.083
CAACACCG	0.312 ± 0.0065
CTTCGCCC	-0.0235 ± 0.028
AGGTGCGC	0.3101 ± 0.0015
CACCTTAA	0.387 ± 0.004
AATTCACA	0.297 ± 0.035
GCTCTCAC	0.312 ± 0.028
GTTCACAA	0.376 ± 0.02
CCGCTAAC	0.16 ± 0.031
ATGGTGTC	0.392 ± 0.005
ATGTCATA	-0.202 ± 0.0053
GACCCGTA	-0.0138 ± 0.012
CTCGCAAG	0.204 ± 0.032
AACCACTG	-0.317 ± 0.011

Sequence	PBM E-score of 8-mer
CGCCAGCC	0.0479 ± 0.008
TCAAGGAA	-0.0393 ± 0.033
GTAGATAA	-0.151 ± 0.039
CGGTGCGA	0.339 ± 0.0046
ACAATTCA	0.163 ± 0.069
ATTGAAGG	-0.0895 ± 0.13
GGCTGTCA	0.172 ± 0.051
CACACTGA	0.235 ± 0.0071
CGATACCC	-0.00698 ± 0.068
AAGTGCGG	0.273 ± 0.027
CACACCGG	0.175 ± 0.059
GCGCGCGA	0.316 ± 0.041
TTGCTAAA	0.109 ± 0.08
CGACCCAC	0.00361 ± 0.024
GCTCACAC	0.448 ± 0.0095
CCAATTTC	0.0768 ± 0.033
GTTGTCGA	0.271 ± 0.0066
ATGTCACA	0.3087 ± 0.00058
GTCCACAC	0.385 ± 0.0075
ATGTGAGG	0.28 ± 0.041
TCTCGAAA	-0.0659 ± 0.035
GTCACAAA	0.125 ± 0.032
ACAATGCG	0.222 ± 0.025
GGTGTCAA	0.4808 ± 0.0038
TCGTATCA	0.129 ± 0.031

Sequence	PBM E-score of 8-mer
ACCGTTCA	0.027 ± 0.023
AAACTATG	-0.131 ± 0.049
CACAACTC	0.25 ± 0.0039
AAGTGTTA	0.451 ± 0.00073
ACGGGCGG	-0.083 ± 0.0064
CGACACCG	0.257 ± 0.037
AAATGTGC	0.151 ± 0.076
ACTAAATA	-0.131 ± 0.019
ACCTGTAA	0.154 ± 0.021
ATTAGCAC	0.368 ± 0.038
CGTGACGC	0.192 ± 0.033
CATCTGTA	-0.0572 ± 0.038
GGTGGCAC	0.3544 ± 0.0029
CCTGTGAC	0.263 ± 0.011
ATTGAGGG	-0.243 ± 0.003
GTGATCAA	0.144 ± 0.022
GGGTGACA	0.4258 ± 0.0018
AGGCTAAT	-0.255 ± 0.1
CAGTGTCA	0.3068 ± 0.002
CACAAGGC	-0.114 ± 0.035
ATCGCGCA	0.151 ± 0.015
CACGCCTC	0.395 ± 0.032
AGGTGGCC	0.075 ± 0.0048
GCTAACAC	0.417 ± 0.0044
CAGTGCGA	0.386 ± 0.0039

Sequence	PBM E-score of 8-mer
ATCGACAA	0.213 ± 0.0072
TGGGGTAA	-0.1604 ± 0.001
CGTGAGAA	0.347 ± 0.016
AAACGTGA	0.156 ± 0.0067
GGCGTGAA	0.473 ± 0.0057
AGGCGACG	0.301 ± 0.066
GAACAGTA	0.00048 ± 0.058
ATTTAAAT	-0.06656 ± 0.00039
ATTGTCAG	0.0298 ± 0.045
AAGCGCGG	0.136 ± 0.063
GACCTTAC	-0.286 ± 0.0076
CAGGTGAG	0.399 ± 0.0058
CTGCGATC	0.106 ± 0.1
AAGTGTCT	0.292 ± 0.033
ACACTCCG	0.367 ± 0.023
GTGTCAAC	0.4761 ± 0.0027
AGGCGCTA	0.41 ± 0.023
GGTCTCAC	0.3458 ± 0.0029
GACACCCC	0.405 ± 0.026
GTATGCAC	0.0616 ± 0.043
CCACCATC	0.0489 ± 0.024
CGCGCGCC	0.173 ± 0.064
AGTGCGAA	0.47263 ± 0.00019
AGGTAGCA	0.0725 ± 0.016
GGTTGACA	0.382 ± 0.017

Sequence	PBM E-score of 8-mer
ACGTGAGA	0.3312 ± 0.0033
AAAGAGAG	-0.0256 ± 0.025
CGTAGCCA	-0.196 ± 0.073
CCACCACA	0.131 ± 0.073
AGCTGTCG	0.263 ± 0.013
CCAGTCAC	0.0388 ± 0.0065
GACAATTA	0.029 ± 0.11
CCTTTTAG	0.0506 ± 0.044
AGTCACAG	0.0674 ± 0.028
AGTTCGCC	0.0613 ± 0.039
ACACCTAC	0.462 ± 0.0061
GGTTATCA	0.0778 ± 0.034
AGCTTTCA	-0.132 ± 0.045
CACACCAC	0.394 ± 0.015
CGTGAAAA	0.329 ± 0.069
AACAACAT	0.187 ± 0.02
CCGTGTGC	0.0129 ± 0.03
AACGCATG	0.0228 ± 0.0081
CGTTTCAA	-0.029 ± 0.015
AGTCGACA	0.179 ± 0.051
GAGCGCGA	0.279 ± 0.053
AGTTGACC	-0.106 ± 0.098
GTGCGTCA	0.187 ± 0.009
TGGGCGAA	-0.169 ± 0.019
ACTCTTTC	0.0551 ± 0.015

Sequence	PBM E-score of 8-mer
CATGCTAA	0.0578 ± 0.029
GAAGCCTA	-0.182 ± 0.037
CTGCCAAA	0.0249 ± 0.15
CACAGGGG	0.0864 ± 0.031
CAGTATTC	-0.193 ± 0.092
AAACCTCG	0.0284 ± 0.048
CTTCTCAA	0.0891 ± 0.045
GAACGATC	0.0814 ± 0.028
CGGCGTGA	0.33 ± 0.047
CATGCGAG	0.106 ± 0.012
TAAGAACA	-0.0304 ± 0.082
ATTTCGCG	0.389 ± 0.016
CCCTGTCG	-0.00439 ± 0.04
ATGCAGAG	-0.18 ± 0.023
ACACCACT	0.269 ± 0.02
AACACCAA	0.356 ± 0.012
AGTTCGCA	0.3728 ± 0.00053
ACTAACAG	0.1931 ± 0.00053
AGGTGATA	0.428 ± 0.015
GTGTTAAA	0.395 ± 0.026
AAGTGAAG	0.13 ± 0.049
AGGCGAGA	0.373 ± 0.012
